Drawing on PubChem BioAssay, this text covers z-score and composite z-score for twelve molecules.

Assay [1] is described as follows: HepG2 liver cancer cell viability effects, profiling panel, resazurin fluorescence, 24 h, PK04 Diversity Set (AID 1172). Also: test concentration not given here. The conditions noted are these: higher = more signal.
Assay [2] can be described thus: basal S. cerevisiae growth modulation, no modifier, primary screen, OD600, strain BY4716, 24 h, basal condition (AID 1173). The conditions noted are these: OD600, 24 h, higher = more signal, called active from +8 up or from −8 down.
A short description of assay [3]: MM1S myeloma cell viability, profiling panel, resazurin fluorescence, basal, 24 h, PK04 Diversity Set (AID 1174).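 Also: MM1S multiple myeloma cell line; test concentration not given here.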 The settings on record: higher = more signal, called active from +8 up or from −8 down. For orientation: The colour change of resazurin is a common sign of viable cells or microbes.
Assay [4] deals with Dihydroorotate dehydrogenase (quinone), mitochondrial (Plasmodium falciparum (isolate 3D7)) (UniProt Q08210). Put plainly: PfDHODH enzyme inhibitors, primary screen, biochemical, C-terminal His tag, absorbance 600 nm (AID 1175).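 Also: recombinant parasite enzyme with a five histidine tag at its C terminus; test concentration not given here.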 The conditions noted are these: DCIP absorbance 600 nm, higher = more signal, called active from +8 up or from −8 down.
Assay [5] can be described thus: P. aeruginosa biofilm formation inhibitors, primary screen, strain PAO1, LB-PBS medium, absorbance 600 nm (AID 1176). Also: test concentration not given here. The conditions noted are these: P. aeruginosa PAO1 growth/biofilm, A600, 12 h; higher = more signal.
The nature of assay [6]: S. cerevisiae RM11-1a growth modifiers, primary screen, strain RM11-1a, OD600, basal, 24 h (AID 1177).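 Also: cultures grown under basal conditions with no added stressor; test concentration not given here.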 The conditions noted are these: OD600, 24 h, higher = more signal, called active from +8 up or from −8 down.
A short description of assay [7]: E. coli acrAB mutant growth effects, primary screen, E. coli filamentation inducers, strain DRC39, OD650, 24 h (AID 1178).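 Also: growth measured as culture turbidity by optical density at 650 nm; test concentration not given here.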 The settings on record: higher = more signal, called active from +8 up or from −8 down.
A short description of assay [8]: E. coli acrAB mutant growth effects, primary screen, E. coli filamentation inducers, strain DRC39, OD650, 48 h (AID 1179).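 Also: screen aims at cell division blockers that make cells filament.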 The conditions noted are these: E. coli DRC39 delta-acrAB growth, higher = more signal, called active from +8 up or from −8 down.
The nature of assay [9]: RPMI8226 myeloma cell viability, profiling panel, resazurin fluorescence, basal, 24 h, PK04 Diversity Set (AID 1180).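 Also: RPMI8826 multiple myeloma cell line at 5000 cells per well; test concentration not given here.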 The settings on record: higher = more signal.
Assay [10] has as its target E3 ubiquitin-protein ligase XIAP (Homo sapiens) (UniProt P98170). Description: XIAP binders, primary screen, biophysical, small-molecule microarray, fluorescence 635 nm (AID 1181).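 Also: score merges 667 nm emission and signal to noise over triplicate slides.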 The settings on record: small-molecule microarray binding, higher = more signal.

Calls of active or inactive are those of the source. Unless noted, no rule for the calls is given here.

Sequence of E3 ubiquitin-protein ligase XIAP (Homo sapiens) (P98170 whole entry, looked up): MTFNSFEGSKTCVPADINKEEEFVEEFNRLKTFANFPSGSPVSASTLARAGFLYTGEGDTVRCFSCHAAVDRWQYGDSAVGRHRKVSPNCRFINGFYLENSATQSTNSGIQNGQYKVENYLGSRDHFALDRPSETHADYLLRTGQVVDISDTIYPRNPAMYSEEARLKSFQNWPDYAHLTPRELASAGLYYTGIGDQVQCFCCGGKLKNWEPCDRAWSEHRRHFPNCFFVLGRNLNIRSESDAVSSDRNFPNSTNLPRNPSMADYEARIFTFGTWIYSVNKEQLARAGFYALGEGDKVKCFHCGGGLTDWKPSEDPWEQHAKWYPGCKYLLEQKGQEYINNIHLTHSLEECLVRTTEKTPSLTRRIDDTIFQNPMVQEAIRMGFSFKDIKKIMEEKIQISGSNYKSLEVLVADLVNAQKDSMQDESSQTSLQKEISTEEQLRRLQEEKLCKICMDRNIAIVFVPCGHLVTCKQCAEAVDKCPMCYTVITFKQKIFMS
Sequence of Dihydroorotate dehydrogenase (quinone), mitochondrial (Plasmodium falciparum (isolate 3D7)) (Q08210 whole entry, looked up): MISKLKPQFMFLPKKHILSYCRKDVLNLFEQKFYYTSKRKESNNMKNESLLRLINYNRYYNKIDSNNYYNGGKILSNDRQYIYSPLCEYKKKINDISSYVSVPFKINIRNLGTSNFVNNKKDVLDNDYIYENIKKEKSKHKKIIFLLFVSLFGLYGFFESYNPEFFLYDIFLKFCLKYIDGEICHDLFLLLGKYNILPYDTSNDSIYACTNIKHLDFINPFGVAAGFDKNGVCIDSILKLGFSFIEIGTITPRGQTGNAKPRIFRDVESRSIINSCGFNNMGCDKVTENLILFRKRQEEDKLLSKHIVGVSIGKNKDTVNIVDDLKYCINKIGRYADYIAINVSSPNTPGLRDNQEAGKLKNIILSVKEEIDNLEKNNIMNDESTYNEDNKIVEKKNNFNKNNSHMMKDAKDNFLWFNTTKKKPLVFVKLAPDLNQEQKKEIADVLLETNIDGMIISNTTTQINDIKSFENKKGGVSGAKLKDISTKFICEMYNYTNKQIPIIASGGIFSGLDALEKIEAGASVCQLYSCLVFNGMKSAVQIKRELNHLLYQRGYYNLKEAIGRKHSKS

As for `CN1C(=O)C2C=CC(C(O)c3ccc(F)cc3)N(N(c3ccccc3)c3ccccc3)C2C1=O` (stereo not given), the z-score in [1] was -0.898; in [2] it was 0.41 (inactive); in assay [3], -0.957 (inactive); in [5] it was 1.14 (inactive); in assay [6], 0.242 (inactive); in assay [7], -0.513 (inactive). Moreover, the z-score in assay [8] was -0.26 (inactive); in [9], -1.36. In addition, the composite z-score in [4] is -0.0882 (inactive); in assay [10], 0.499.
Take `O=C1C2C=CC(C(O)c3c(F)cccc3Cl)N(Nc3ccccc3F)C2C(=O)N1c1ccccc1` (stereo not given): the z-score was -0.269 in assay [1]; -0.796 (inactive) in [2]; -0.819 (inactive) in assay [3]; 0.447 (inactive) in [5]; 0.824 (inactive) in assay [6]; -0.0281 (inactive) in [7]. Further, the z-score in assay [8] was 0.729 (inactive); in assay [9], -0.144. The composite z-score in assay [4] is -0.303 (inactive); in [10] it was -0.0749.
On to `O=C1C2C=CC(C(O)c3ccc4c(c3)OCO4)N(Nc3ccc([N+](=O)[O-])cc3)C2C(=O)N1c1ccccc1` (stereo not given), for which the z-score was -0.415 in assay [1]; -0.13 (inactive) in assay [2]; -0.104 (inactive) in assay [3]; 0.0641 (inactive) in assay [5]; -0.729 (inactive) in assay [6]; -1.15 (inactive) in assay [7]. For the same molecule, the z-score in assay [8] was -0.411 (inactive); in [9] it was -0.56. Moreover, the composite z-score in assay [4] was -1.46 (inactive); in assay [10], 0.191.
In the case of `CCOC(=O)C[C@H]1[C@H](OC(=O)c2ccc(C(=O)c3ccccc3)cc2)[C@@H](NC(=O)c2ccccc2)c2cc(OCCCO)ccc2N1C(=O)c1ccccc1`, the z-score is -0.529 in assay [1]; 0.783 (inactive) in assay [2]; -0.224 (inactive) in assay [3]; 0.137 (inactive) in assay [5]; 0.144 (inactive) in assay [6]; 0.158 (inactive) in assay [7]. The z-score in [8] was 0.293 (inactive); in assay [9], 0.247. The composite z-score is -0.206 (inactive) in assay [4] and -0.0152 in assay [10].
`CC(c1ccccc1)C(O)C1C=CC2C(=O)N(c3ccccc3)C(=O)C2N1Nc1ccccc1` (stereo not given): the z-score in [1] is -1.45; in [2], -0.652 (inactive); in assay [3] it was -1.4 (inactive); in assay [5], 0.67 (inactive); in assay [6], 0.0166 (inactive); in assay [7], -0.0789 (inactive). Moreover, the z-score in assay [8] was -0.565 (inactive); in [9], -1.28. For the same molecule, the figures for the composite z-score in assay [4] and in [10] were -0.191 (inactive) and 0.255, respectively.
Consider `C=CCC(OC(C)=O)[C@@H]1[C@@H](N(Cc2ccc(-c3cccc(C(F)(F)F)c3)o2)C(=O)c2cccc3ccccc23)c2cc(OCCCO)ccc2N1C(=O)Cc1ccc2ccccc2c1` (stereo not given in full), for which the z-score in assay [1] was -0.496; in assay [2], -0.721 (inactive); in assay [3], -0.291 (inactive); in assay [5], -0.935 (inactive); in [6], -0.0974 (inactive); in assay [7], 0.525 (inactive). The z-score was 0.235 (inactive) in assay [8] and -0.638 in assay [9]. For the same molecule, the composite z-score in [4] is 0.22 (inactive); in [10], -0.242.
With `O=C(O)[C@@]1(CCS(=O)(=O)c2ccccc2)N=C(c2ccc(OCCCO)cc2)O[C@H]1c1ccccc1`, the z-score in [1] is 0.489; in assay [2], -1.11 (inactive); in assay [3], 0.409 (inactive); in assay [5], -1.27 (inactive); in [6], -0.357 (inactive); in assay [7], 0.28 (inactive). Moreover, the z-score in assay [8] is -0.275 (inactive); in assay [9] it was 1.26. The composite z-score in assay [4] is -0.0555 (inactive); in [10], 0.0952.
As to `O=C1OCC=C[C@H]2OC34C=CCN(Cn5nnc6ccccc65)C(=O)[C@H]3N(CCCCCO)C(=O)[C@@H]4[C@@H]12` (stereo not given in full), the z-score in assay [1] is 0.0883; in [2], 0.21 (inactive); in assay [3], -0.0233 (inactive); in assay [5], 0.193 (inactive); in assay [6], -0.273 (inactive); in assay [7] it was -0.293 (inactive). Moreover, the z-score in [8] is -0.571 (inactive); in assay [9] it was -0.0297. The results for the composite z-score in assay [4] and in [10] were -1.24 (inactive) and 0.515, respectively.
As for `CCOC(=O)C[C@H]1[C@H](OC(=O)c2ccc(C(=O)c3ccccc3)cc2)[C@@H](NC(=O)Cc2ccc(OC)cc2)c2cc(OCCCO)ccc2N1C(=O)c1ccc2ccccc2n1`, the z-score in assay [1] was -0.0666; in assay [2], -0.337 (inactive); in assay [3], -0.0911 (inactive); in assay [5] it was 0.207 (inactive); in assay [6], 0.11 (inactive); in [7], -0.572 (inactive). The z-score was -0.335 (inactive) in [8] and 0.273 in assay [9]. For the same molecule, the composite z-score in assay [4] is 0.764 (inactive); in assay [10], 0.0801.
Turning to `C=C(CCCC)C(=O)CC[C@@H](OC(C)=O)c1ccc(CO)o1`, the z-score in assay [1] is 0.519; in assay [2], -12.9 (active); in [3], 0.292 (inactive); in assay [5], 1.27 (inactive); in [6], -0.944 (inactive); in assay [7] it was 0.435 (inactive). Further, the z-score was 0.339 (inactive) in assay [8] and 0.624 in assay [9]. Further, the composite z-score in [4] is -8.56 (active); in assay [10], 0.151.
In the case of `COc1cc2c(cc1O)C(c1cccs1)N(Cc1ccc([N+](=O)[O-])o1)CC2` (stereo not given), the z-score in [1] was -0.302; in [2] it was -2.05 (inactive); in assay [3], 0.278 (inactive); in assay [5] it was 0.723 (inactive); in [6], -1.14 (inactive); in [7], -0.107 (inactive). Besides, the z-score was 1.19 (inactive) in [8] and -0.182 in assay [9]. Further, the composite z-score was -4.93 (inactive) in assay [4] and -0.102 in [10].
In the case of `CO[C@H]1O[C@H](CO)[C@@H](OC(=O)Nc2ccc(Oc3ccccc3)cc2)[C@H](OC(=O)Nc2ccc3c(c2)OCO3)[C@@H]1OC(=O)Nc1ccc2c(c1)OCO2`, the z-score in [1] is -1.01; in assay [2] it was 0.77 (inactive); in [3] it was -0.949 (inactive); in assay [5] it was 1.39 (inactive); in assay [6] it was 2.65 (inactive); in assay [7] it was 0.759 (inactive). Besides, the values for the z-score in assay [8] and in [9] were -0.0218 (inactive) and -0.793, respectively. Also, the values for the composite z-score in assay [4] and in assay [10] were 0.0357 (inactive) and 0.222, respectively.
